# Test results from PubChem BioAssay.
# Values without a mark were called inactive.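 The calls were made as follows: active = compounds killing one labelled cell type while sparing the other, by normalised counts and ratio limits, not self-fluorescent; inactive = the rest.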
# Assay: EMT-state selective cytotoxicity in co-culture – imaging, PC-3E GFP, TEM4-18 mCherry, primary screen (AID 1345086);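 also: normalised mesenchymal count divided by normalised epithelial count so high means epithelial killing; cells exposed to compound for 72 h before imaging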
# Settings: PC-3E GFP / TEM4-18 mCherry co-culture, imaging cell counts; at 1 µM; actives lie on both sides; counts scaled to control wells, 1 = unselective
row,Structure (SMILES),red/green cell ratio (normalised)
1,C[C@@H]1CC[C@H]2C(C)(C)C3CC12CC[C@@]3(C)O (stereo not given in full),0.98
2,COC1=C(O)C(=O)c2c(cc3oc(C(C)=O)c(O)c3c2O)C1=O,1.19
3,O=C(Cc1ccncc1)c1ccc(F)cc1,1.16
4,O=C(N[C@@H](Cc1ccc(O)cc1)C(=O)O)OCc1ccccc1,0.96
5,COc1c(N2CC[C@@H](CN)C2)c(F)cc2c(=O)c(C(=O)O)cn(Cc3ccc(-c4ccccc4)cc3)c12,1.14
6,O=C(O)CCc1ccccc1O,0.97
7,CC(C)[C@@H]1CCC(CO)=C[C@@H]1/C=C(\CO)C(=O)O,0.88
8,C=C(C)[C@@H]1CC[C@]2(C)CC[C@]3(C)[C@@H](CCC4[C@@]5(C)CC[C@H](O)C(C)(C)C5CC[C@]43C)C12 (stereo not given in full),1.12
9,CC1(C)C[C@]2(C)CC(=O)O[C@H]3OC(=O)[C@@H]4CC[C@@H]1[C@]342,0.92
10,O=C1N[C@@H]2[C@@H](Sc3ccccc3)OC(CO)C(O)[C@@H]2O1 (stereo not given in full),0.97
11,C[C@@H]1C[C@@H](O)[C@@H](O)CO1,1.05
12,O=C(O)C(c1ccccc1)c1ccccc1,1.12
13,NC(=O)c1cc(F)c(F)cc1NC1CC1,1.15
14,O=C(O)c1ccc([C@H](O)c2ccccc2)cn1,1.05
15,CC(=O)[C@H]1CCC2C3C=CC4=CC(=O)CC[C@@]4(C)C3CC[C@@]21C (stereo not given in full),0.68
16,CC(C)=CCC[C@H](C)[C@H]1CC[C@]2(C)C[C@@H]3C(C)=CC(=O)[C@@H]3/C(C=O)=C\C[C@@H]12,0.9
17,CO[C@H]1/C=C/O[C@@]2(C)Oc3c(C)c(O)c4c(O)c(c(/C=N/N5CCN(C)CC5)c(O)c4c3C2=O)NC(=O)/C(C)=C\C=C\[C@H](C)[C@H](O)[C@@H](C)[C@@H](O)[C@@H](C)[C@H](CC(C)=O)[C@@H]1C,0.98
18,COC(=O)C[C@@H]1C2(C)C(=O)[C@@H](CC3=C4CC(O)O[C@@H](c5ccoc5)[C@]4(C)CCC32)[C@H](O)C1(C)C (stereo not given in full),1.16
19,COC(=O)c1c(Cl)nc(Cl)c2ccccc12,1.07
20,CO/N=C1/C[C@]2(C[C@@H]3C[C@@H](C/C=C(\C)C[C@@H](C)/C=C/C=C4\COC5[C@H](O)C(C)=C[C@@H](C(=O)O3)[C@]45O)O2)O[C@H](/C(C)=C/C(C)C)[C@H]1C (stereo not given in full),1.32

row,Structure (SMILES),red/green cell ratio (normalised)
1,Cc1c(F)c(F)cc2c(=O)n(N)c(=O)n(C3CC3)c12,0.9
2,COc1cc(C(O)CO)oc1C=O (stereo not given),0.86
3,Cc1ccc(S[C@H]2OC3COC(c4ccccc4)OC3[C@@H]3OC(=O)N[C@H]23)cc1 (stereo not given in full),1.55
4,O=Cc1ccccc1O[C@@H]1O[C@H](CO)[C@H](O)[C@@H](O)[C@H]1O,0.97
5,CC(=O)C1=C(O)C=C2Oc3c(C(N)=O)c(O)cc(O)c3[C@@]2(C)C1=O,1.13
6,COc1c(N2CC[C@@H](CN)C2)c(F)cc2c(=O)c(C(=O)O)cn(Cc3ccc4ccccc4c3)c12,1.09
7,CCC(C)[C@H]1O[C@]2(CC[C@@H]1C)C[C@@H]1C[C@@H](C/C=C(\C)[C@@H](OC3C[C@H](OC)C(O[C@H]4C[C@H](OC)[C@@H](O)[C@H](C)O4)[C@H](C)O3)[C@@H](C)/C=C/C=C3\COC4[C@H](O)C(C)=C[C@@H](C(=O)O1)[C@]34O)O2 (stereo not given in full),0.84
8,COc1c(F)c(F)cc2c(=O)c(C(=O)NO)cn(C3CC3)c12,1.08
9,Cc1[nH]cc[n+]1CC1CCC2C(C1=O)c1ccccc1N2C (stereo not given),0.73
10,NC(CSCSCC(N)C(=O)O)C(=O)O (stereo not given),1.19
11,CC1=C2[C@](C)(C=CC1=O)C[C@H](O)[C@H]1[C@H](C)C(=O)O[C@]21C,1.06
12,NC(=O)c1c(Cl)nc(Cl)c2ccccc12,1.12
13,C=C1OC(=O)C23C(O)C(=O)CC(OC12)C3C (stereo not given),0.89
14,CC#C[C@]1(O)CCC2C3CCC4=CC(=O)CCC4=C3[C@@H](c3ccc(N(C)C)cc3)C[C@@]21C (stereo not given in full),1
15,COC1C(O)C(O)C(O)[C@@H](O)C1O (stereo not given in full),1.11
16,CC(CCC(=O)O)[C@H]1CCC2C3CC[C@@H]4C[C@H](O)CC[C@]4(C)C3C[C@H](O)[C@@]21C (stereo not given in full),1.05
17,CC(=O)NCCc1ccc(O)c(-c2c(O)c(O)c3c(c2O)C(=O)c2c(cc(O)c(C(=O)O)c2C(=O)O)C3=O)c1,1.13
18,C[C@H]1[C@H](C)CC[C@]2(C(=O)O)CC[C@]3(C)C(=CCC4[C@@]5(C)C[C@@H](O)[C@H](O)[C@@](C)(CO)C5[C@H](O)C[C@]43C)[C@H]12 (stereo not given in full),1.27
19,Nc1nc2c(c(=O)[nH]1)NC(CNc1ccc(C(=O)NC(CCC(=O)O)C(=O)O)cc1)=CN2 (stereo not given),0.83
20,OCCN1C[C@H](O)[C@@H](O)C(O)C1CO (stereo not given in full),1.19
